Laboratory results as given in PubChem BioAssay.
Calls of active or inactive are those of the source. Unless noted, no rule for the calls is given here.

Assays:
[1] = test system: Wnt5a (protein binding on small-molecule microarray); experiment: Wnt5a binders on small-molecule microarray, primary screen, biophysical, 635/667 nm fluorescence (AID 1142); conditions: 635 nm fluorescence, higher = more signal;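 also: fluorescence read at 667 nm with signal to noise per printed feature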
[2] = cell viability in Huh7 cells, primary screen, cytotoxicity control for HCV replication inhibitor project, CellTiter-Glo luminescence, basal, 48 h (AID 1143); conditions: Huh7 HCV replicon, higher = more signal, called active from +8 up or from −8 down;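 also: Huh7 hepatoma cells carrying a hepatitis C replication reporter with no stimulus; test concentration not given here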
[3] = P. aeruginosa biofilm formation inhibitors, primary screen, PAO1 strain, BacTiter-Glo luminescence, LB-PBS (AID 1144); conditions: 12 h, higher = more signal
[4] = CREB reporter modulators without forskolin, primary screen, cell-based, PC12, CRE-LacZ reporter, unstimulated (AID 1145); conditions: no forskolin, luminescence, 4.5 h, higher = more signal, called active from +8 up or from −8 down
[5] = CREB reporter modulators under forskolin, primary screen, cell-based, PC12, CRE-LacZ reporter, forskolin-stimulated (AID 1146); conditions: luminescence, 4.5 h, higher = more signal, called active from +8 up or from −8 down;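 also: PC12 cells with 6xCRE LacZ reporter stimulated by forskolin 10 µM; beta-galactosidase reporter signal reflecting CREB driven transcription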
[6] = target: Streptavidin (Streptomyces avidinii) (UniProt P22629); experiment: streptavidin binders on small-molecule microarray, primary screen, artefact control for SMM compound annotation, biophysical, 635/667 nm fluorescence (AID 1147); conditions: streptavidin binding, higher = more signal;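 also: signal reflects streptavidin binding to arrayed compounds as a control protein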
[7] = small-molecule binders of probe aInhba, primary screen, biochemical, small-molecule microarray, 635/667 nm fluorescence (AID 1148); conditions: higher = more signal;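 also: score merges 667nm spot fluorescence with signal-to-noise for antibody binding to printed compounds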
Torsin-1A (Homo sapiens) [8] = target: Torsin-1A (Homo sapiens) (UniProt O14656); experiment: torsin A binders from cell lysate, primary screen, small-molecule microarray, wild-type, 635/667 nm (AID 1149); conditions: COS7 hTOR1A-WT lysate, 635 nm fluorescence, higher = more signal
Torsin-1A (Homo sapiens) [9] = target: Torsin-1A (Homo sapiens) (UniProt O14656); experiment: small-molecule binders of mutant TOR1A in lysate, primary screen, cell lysate, small-molecule microarray, COS7 lysate, 635/667 nm fluorescence (AID 1150); conditions: COS7 hTOR1A mutant lysate, 635 nm fluorescence, higher = more signal;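 also: score pools 667 nm emission and signal to noise measuring lysate protein binding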
[10] = test system: Sonic hedgehog protein (Shh); experiment: small-molecule binders of Shh protein, primary screen, biochemical, small-molecule microarray, 635/667 nm fluorescence (AID 1151); conditions: small-molecule microarray binding, 635 nm fluorescence; higher = more signal;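 also: Shh protein binding to compounds spotted on small-molecule microarray slides; score combines spot fluorescence intensity with signal-to-noise across triplicate slides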
[11] = E. coli DRC41 culture turbidity changes, primary screen, E. coli filamentation inducer project, strain DRC41, OD650, 48 h (AID 1152);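 also: E. coli MC1000 strain DRC41 lacking acrAB efflux pump and sulA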; conditions: E. coli DRC41 (acrAB sulA), higher = more signal, called active from +8 up or from −8 down
[12] = small-molecule binders of probe aLefty1, primary screen, biochemical, small-molecule microarray, 635/667 nm fluorescence (AID 1153); conditions: higher = more signal;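 also: score merges spot fluorescence with signal-to-noise ratio from the scanned slide images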
[13] = PSAC antagonists in infected red cells, primary screen, cell-based, P. falciparum Indochina, OD700, 1 h (AID 1154); conditions: P. falciparum Indochina infected RBC osmotic lysis, higher = more signal, called active from +8 up or from −8 down
[14] = PSAC antagonists in infected red cells, primary screen, cell-based, P. falciparum Indochina, OD700, 2 h (AID 1155);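 also: lysis reports solute entry through the parasite surface anion channel PSAC; channel blockers reduce lysis of infected cells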; conditions: P. falciparum Indochina infected erythrocytes, osmotic lysis OD700; higher = more signal, called active from +8 up or from −8 down
[15] = osmotic lysis modulators in infected erythrocytes, primary screen, PSAC antagonist project, cell-based, P. falciparum Indochina, OD700, 3 h (AID 1156); conditions: higher = more signal, called active from +8 up or from −8 down
[16] = PSAC antagonists in infected red cells, primary screen, cell-based, P. falciparum Indochina, OD700, 18 h (AID 1157); conditions: P. falciparum Indochina infected erythrocytes, osmotic lysis OD700, 18 h; higher = more signal, called active from +8 up or from −8 down
[17] = modulators of S6 phosphorylation in cells, primary screen, cell-based, A549, cytoblot, luminescence, serum-stimulated (AID 1158); conditions: A549 phospho-S6 cytoblot, 5 h, higher = more signal;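 also: serum-stimulated A549 lung adenocarcinoma cells; signal is phosphorylated S6 detected by cytoblot immunostaining with HRP secondary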
[18] = target: NADPH oxidase 2 (Homo sapiens) (UniProt P04839); experiment: NOX2-dependent H2O2 signal modulators, primary screen, NOX inhibitor project, cell-based, HEK293-NOX2, PMA-stimulated, Amplex Red fluorescence (AID 1159); conditions: 45 min, higher = more signal, called active from +8 up or from −8 down; also: test concentration not given here
[19] = target: NADPH oxidase 4 (Homo sapiens) (UniProt Q9NPH5); experiment: NOX4-dependent H2O2 signal modulators, primary screen, NOX inhibitor project, cell-based, HEK293-NOX4, tetracycline-induced, Amplex Red fluorescence (AID 1160); conditions: 45 min, higher = more signal, called active from +8 up or from −8 down
[20] = target: NADPH oxidase 5 (Homo sapiens) (UniProt Q96PH1); experiment: NOX5-dependent H2O2 signal modulators, primary screen, NOX inhibitor project, cell-based, HEK293-NOX5, Amplex Red fluorescence (AID 1161); conditions: HEK293-NOX5, ionomycin, 45 min, higher = more signal
Chain of NADPH oxidase 5 (Homo sapiens) (Q96PH1 whole entry, looked up): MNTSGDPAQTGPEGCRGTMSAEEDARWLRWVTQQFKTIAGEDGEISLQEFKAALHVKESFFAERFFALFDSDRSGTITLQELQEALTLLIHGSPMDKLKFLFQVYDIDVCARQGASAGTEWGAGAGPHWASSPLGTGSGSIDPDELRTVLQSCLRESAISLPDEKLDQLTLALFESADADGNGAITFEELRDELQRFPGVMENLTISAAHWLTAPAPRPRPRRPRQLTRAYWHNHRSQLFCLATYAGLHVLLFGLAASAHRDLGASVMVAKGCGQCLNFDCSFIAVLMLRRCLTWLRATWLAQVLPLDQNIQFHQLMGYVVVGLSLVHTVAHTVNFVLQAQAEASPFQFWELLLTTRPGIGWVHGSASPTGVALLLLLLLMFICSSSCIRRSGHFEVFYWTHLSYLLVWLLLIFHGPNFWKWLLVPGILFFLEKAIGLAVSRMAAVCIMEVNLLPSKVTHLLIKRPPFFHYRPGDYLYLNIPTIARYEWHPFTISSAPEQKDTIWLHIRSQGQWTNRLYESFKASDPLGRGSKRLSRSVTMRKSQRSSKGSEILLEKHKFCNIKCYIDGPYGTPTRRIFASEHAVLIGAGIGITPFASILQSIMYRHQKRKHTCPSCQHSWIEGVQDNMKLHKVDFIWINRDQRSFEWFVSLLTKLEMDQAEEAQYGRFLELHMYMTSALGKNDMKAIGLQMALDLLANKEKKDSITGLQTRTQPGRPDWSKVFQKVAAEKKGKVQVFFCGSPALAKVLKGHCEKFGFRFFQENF

Chain of NADPH oxidase 4 (Homo sapiens) (Q9NPH5 whole entry, looked up): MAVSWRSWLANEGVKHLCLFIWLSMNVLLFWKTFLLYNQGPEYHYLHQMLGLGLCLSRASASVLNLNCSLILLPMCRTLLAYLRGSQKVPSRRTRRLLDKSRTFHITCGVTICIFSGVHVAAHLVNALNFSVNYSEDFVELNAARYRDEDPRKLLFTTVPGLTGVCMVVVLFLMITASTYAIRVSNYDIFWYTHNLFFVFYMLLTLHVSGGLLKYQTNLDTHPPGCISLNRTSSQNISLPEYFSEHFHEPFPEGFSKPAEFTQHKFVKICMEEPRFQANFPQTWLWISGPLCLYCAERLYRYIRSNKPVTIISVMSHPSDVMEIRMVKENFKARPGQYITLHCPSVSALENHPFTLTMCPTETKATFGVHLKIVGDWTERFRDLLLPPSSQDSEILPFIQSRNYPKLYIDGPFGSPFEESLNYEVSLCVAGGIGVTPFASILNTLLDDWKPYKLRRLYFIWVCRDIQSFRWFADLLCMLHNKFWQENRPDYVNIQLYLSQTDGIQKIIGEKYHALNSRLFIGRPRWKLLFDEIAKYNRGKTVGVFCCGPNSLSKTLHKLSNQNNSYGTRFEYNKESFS
Chain of NADPH oxidase 2 (Homo sapiens) (P04839 whole entry, looked up): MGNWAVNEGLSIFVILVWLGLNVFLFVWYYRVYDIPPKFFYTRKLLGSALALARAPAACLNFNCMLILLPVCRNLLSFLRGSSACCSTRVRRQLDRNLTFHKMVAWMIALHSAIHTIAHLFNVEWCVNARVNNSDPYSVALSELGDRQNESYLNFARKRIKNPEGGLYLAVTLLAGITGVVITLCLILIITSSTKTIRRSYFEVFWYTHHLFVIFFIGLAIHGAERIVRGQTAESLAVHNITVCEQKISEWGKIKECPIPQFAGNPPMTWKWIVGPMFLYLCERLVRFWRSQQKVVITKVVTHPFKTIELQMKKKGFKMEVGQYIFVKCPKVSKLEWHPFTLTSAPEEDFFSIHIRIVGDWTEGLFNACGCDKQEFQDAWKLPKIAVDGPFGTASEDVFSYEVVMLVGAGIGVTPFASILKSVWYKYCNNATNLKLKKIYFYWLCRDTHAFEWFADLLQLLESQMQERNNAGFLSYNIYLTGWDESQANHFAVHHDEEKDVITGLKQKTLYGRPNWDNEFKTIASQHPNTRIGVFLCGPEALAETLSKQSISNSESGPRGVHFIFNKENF
Chain of Streptavidin (Streptomyces avidinii) (P22629 whole entry, looked up): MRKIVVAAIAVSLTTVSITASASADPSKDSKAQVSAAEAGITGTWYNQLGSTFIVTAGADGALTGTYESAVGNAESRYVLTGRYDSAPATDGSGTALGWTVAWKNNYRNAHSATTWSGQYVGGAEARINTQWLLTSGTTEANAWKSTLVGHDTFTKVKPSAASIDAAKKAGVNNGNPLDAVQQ
Chain of Torsin-1A (Homo sapiens) (O14656 whole entry, looked up): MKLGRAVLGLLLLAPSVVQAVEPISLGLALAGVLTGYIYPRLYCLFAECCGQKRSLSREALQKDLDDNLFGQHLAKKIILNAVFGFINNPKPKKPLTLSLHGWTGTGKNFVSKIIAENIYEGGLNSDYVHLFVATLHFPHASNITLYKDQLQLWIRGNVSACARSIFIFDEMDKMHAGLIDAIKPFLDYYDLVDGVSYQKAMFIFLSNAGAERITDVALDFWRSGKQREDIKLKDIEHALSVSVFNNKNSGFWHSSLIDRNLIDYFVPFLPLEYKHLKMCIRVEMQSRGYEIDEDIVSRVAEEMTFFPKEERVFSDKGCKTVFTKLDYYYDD

| Structure (SMILES) | composite z-score [1] | z-score [2] | z-score [3] | z-score [4] | z-score [5] | composite z-score [6] | composite z-score [7] | composite z-score (Torsin-1A (Homo sapiens) [8]) | composite z-score (Torsin-1A (Homo sapiens) [9]) | composite z-score [10] | z-score [11] | composite z-score [12] | z-score [13] | z-score [14] | z-score [15] | z-score [16] | z-score [17] | z-score [18] | z-score [19] | z-score [20] |
| --- | --- | --- | --- | --- | --- | --- | --- | --- | --- | --- | --- | --- | --- | --- | --- | --- | --- | --- | --- | --- |
| COc1cccc([C@H]2Oc3ccc(OC)cc3C(=NOCC[C@@H]3C=C[C@H](OC(C)=O)[C@@H](COC(C)=O)O3)[C@@H]2O)c1 | 0.0377 | -0.0868 (inactive) | 1.43 (inactive) | 5.08 (inactive) | 0.497 (inactive) | -0.112 | -0.154 | 0.186 | 0.273 | 0.509 | -1.05 (inactive) | -0.18 | 1.16 (inactive) | 0.236 (inactive) | -0.125 (inactive) | 0.416 (inactive) | -1.04 | 0.511 (inactive) | 1.03 (inactive) | -0.14 |
| CCOC(=O)[C@H](Cc1ccccc1)NC(=O)CCC1CC(OC(=O)NCc2ccc3c(c2)OCO3)CC2(CCCC(COC(=O)NCCOC)O2)O1 (stereo not given in full) | 0.274 | -3.06 (inactive) | -0.212 (inactive) | -0.256 (inactive) | 0.59 (inactive) | 0.91 | -0.016 | 0.351 | 0.291 | 1.91 | -0.11 (inactive) | -0.0428 | -1.89 (inactive) | -1.39 (inactive) | 0.61 (inactive) | -1.67 (inactive) | 2.53 | 0.195 (inactive) | -0.931 (inactive) | -2.16 |
| CC(CCN1CCCc2nc(C)c(C)cc21)=NO[C@H](C)c1cn([C@H](CO)Cc2ccccc2)nn1 | 0.22 | -0.535 (inactive) | 0.13 (inactive) | 2.77 (inactive) | -0.245 (inactive) | -0.0592 | 0.0487 | 1 | 0.25 | 1.04 | 0.115 (inactive) | 0.0402 | 5.14 (inactive) | 0.985 (inactive) | 2.45 (inactive) | 0.638 (inactive) | -0.0039 | -0.443 (inactive) | -0.076 (inactive) | 0.863 |
| O=C1[C@H]2[C@H]3[C@H](O)[C@H](O)CC(=NO[C@@H]4O[C@H](CO)[C@@H](O)[C@H](O)[C@H]4O)[C@@H]3CC[C@H]2C(=O)N1c1cccc(Oc2ccccc2)c1 | 0.0469 | 0.353 (inactive) | -0.774 (inactive) | 0.967 (inactive) | 0.314 (inactive) | 0.532 | -0.0504 | 0.787 | 0.0995 | 0.828 | -0.192 (inactive) | -0.0967 | -0.612 (inactive) | -0.0313 (inactive) | 0.271 (inactive) | 0.0606 (inactive) | -0.263 | 0.614 (inactive) | 1.02 (inactive) | 0.544 |
| CCO[C@H](c1cc(OC)cc([N+](=O)[O-])c1OC)[C@H](C)[C@@H](OC)[C@H](C)C=CCC(=O)OC | 0.018 | -0.267 (inactive) | -0.378 (inactive) | 0.0246 (inactive) | -0.183 (inactive) | -0.0837 | -0.183 | 0.388 | 0.294 | 0.628 | -0.321 (inactive) | 0.0367 | 2.26 (inactive) | 0.282 (inactive) | 0.528 (inactive) | 0.318 (inactive) | -0.421 | -1.73 (inactive) | -0.442 (inactive) | -1.11 |
| O=C1C=C[C@@H](O)[C@@H]2[C@@H]3C(=O)N(Cc4ccccc4)C(=O)[C@@H]3CC[C@@H]12 | -0.0088 | -0.122 (inactive) | -0.158 (inactive) | -0.566 (inactive) | -0.768 (inactive) | 0.222 | -0.128 | 0.418 | 0.376 | 0.632 | 0.763 (inactive) | -0.0145 | 0.09 (inactive) | 0.201 (inactive) | 0.853 (inactive) | -0.0165 (inactive) | 0.09 | 0.808 (inactive) | 0.553 (inactive) | 0.455 |
| CSCC[C@@H]1NC(=O)CC=C[C@@H](C)COC(=O)[C@H](C)COC1=O | 0.624 | -1.67 (inactive) | -1.66 (inactive) | 0.163 (inactive) | -0.925 (inactive) | -0.918 | -0.17 | 3.64 | 3.77 | 2.45 | 0.832 (inactive) | -0.321 | -0.274 (inactive) | -1.3 (inactive) | -0.92 (inactive) | -1.58 (inactive) | 2.08 | -1.01 (inactive) | 0.384 (inactive) | 0.515 |
| C[C@@H]1CC[C@H]2C(=O)OC(Cc3ccccc3)CN2[C@H]1c1ccc(Br)cc1 (stereo not given in full) | -0.0444 | -0.395 (inactive) | 0.7 (inactive) | 1.2 (inactive) | -0.517 (inactive) | 0.221 | -0.0963 | 0.172 | -0.0439 | 0.513 | 0.283 (inactive) | -0.0111 | 1.96 (inactive) | 0.728 (inactive) | -0.23 (inactive) | 0.54 (inactive) | -0.0843 | 0.379 (inactive) | 0.268 (inactive) | 0.151 |
